Where “and” joins values, the source holds several entries; their conditions need not be identical. Identical values can stand only once. The campaign covered roughly 5,500 compounds. About 2,000 (36%) were called active. Roughly 18% stayed inconclusive and do not appear here. Cut-off read from the data, not from the text of the source: active = normalized growth mostly below about 0.91 (no sharp cut-off); inconclusive = no clear call, values can overlap the other calls; inactive = mostly above about 0.92. This is one part of the list.
Test: chemical genetic growth profiling, strain panel (AID 1159580);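 note: tested at 20 µM; growth read once vehicle control cultures reached saturation at 30 °C; 1 = growth at the plate median or of vehicle wells; lower values mean less growth of the strain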
Settings: S. cerevisiae deletion strains, growth OD

Measured: normalized growth

CCOC(=O)c1c(C)cc(O)cc1O
active: locus YAL030W, strain snc1, stronger effect = lower value 0.928 | locus YBR009C, strain hhf1, stronger effect = lower value 0.896 | locus YBR231C, strain swc5, stronger effect = lower value 0.897 | locus YCL011C, strain gbp2, stronger effect = lower value 0.891 | locus YDL134C, strain PPH21, stronger effect = lower value 0.874 | locus YDL185W, strain tfp1, stronger effect = lower value 0.896 | locus YDL192W, strain arf1, stronger effect = lower value 0.896 | locus YDR001C, strain nth1, stronger effect = lower value 0.909 | locus YDR101C, strain arx1, stronger effect = lower value 0.915 | locus YDR318W, strain mcm21, stronger effect = lower value 0.893 | locus YDR388W, stronger effect = lower value 0.916 | locus YDR502C, strain sam2, stronger effect = lower value 0.844 | locus YER015W, strain faa2, stronger effect = lower value 0.924 | locus YER110C, stronger effect = lower value 0.882 | locus YER155C, strain BEM2 (second series), stronger effect = lower value 0.857 | locus YGL078C, strain dbp3, stronger effect = lower value 0.912 | locus YGL086W, strain mad1, stronger effect = lower value 0.883 | locus YGL240W, strain doc1, stronger effect = lower value 0.887 | locus YGL248W, strain PDE1, stronger effect = lower value 0.877 | locus YGR135W, strain pre9, stronger effect = lower value 0.823 | locus YHR027C, strain rpn1, stronger effect = lower value 0.917 | locus YHR079C, strain IRE1 (second series), stronger effect = lower value 0.919 | locus YHR094C, strain hxt1, stronger effect = lower value 0.919 | locus YHR142W, strain chs7, stronger effect = lower value 0.866 | locus YHR200W, strain rpn10, stronger effect = lower value 0.864 | locus YIR030C, strain dcg1, stronger effect = lower value 0.913 | locus YJL095W, strain BCK1 (second series), stronger effect = lower value 0.917 | locus YJL164C, strain tpk1, stronger effect = lower value 0.903 | locus YJL168C, strain set2, stronger effect = lower value 0.931 | locus YKL068W, stronger effect = lower value 0.928 | locus YKL085W, strain MDH1 (second series), stronger effect = lower value 0.912 | locus YKL085W, strain MDH1, stronger effect = lower value 0.912 | locus YKR001C, strain vps1, stronger effect = lower value 0.732 | locus YLL041C, strain sdh2, stronger effect = lower value 0.917 | locus YLR039C, strain RIC1, stronger effect = lower value 0.604 | locus YLR258W, strain gsy2, stronger effect = lower value 0.906 | locus YLR262C, strain YPT6, stronger effect = lower value 0.556 | locus YLR330W, strain CHS5, stronger effect = lower value 0.876 | locus YLR370C, strain arc18, stronger effect = lower value 0.895 | locus YLR371W, strain rom2, stronger effect = lower value 0.767 | locus YLR418C, strain cdc73, stronger effect = lower value 0.758 | locus YML016C, strain PPZ1, stronger effect = lower value 0.888 | locus YML032C, strain rad52, stronger effect = lower value 0.897 | locus YML124C, strain tub3, stronger effect = lower value 0.911 | locus YMR078C, strain ctf18, stronger effect = lower value 0.881 | locus YMR223W, strain ubp8, stronger effect = lower value 0.898 | locus YNL233W, strain BNI4, stronger effect = lower value 0.788 | locus YNL248C, strain rpa49, stronger effect = lower value 0.872 | locus YNL250W, strain rad50, stronger effect = lower value 0.862 | locus YNL271C, strain bni1, stronger effect = lower value 0.906 | locus YNL307C, strain MCK1, stronger effect = lower value 0.846 | locus YOL147C, strain pex11, stronger effect = lower value 0.912 | locus YOR001W, strain rrp6, stronger effect = lower value 0.89 | locus YOR069W, strain VPS5, stronger effect = lower value 0.924 | locus YOR106W, strain vam3, stronger effect = lower value 0.855 | locus YOR144C, strain elg1, stronger effect = lower value 0.913 | locus YOR265W, strain rbl2, stronger effect = lower value 0.913 | locus YOR270C, strain vph1, stronger effect = lower value 0.721 | locus YOR316C, strain cot1, stronger effect = lower value 0.917 | locus YPL078C, strain atp4, stronger effect = lower value 0.887 | locus YPR119W, strain clb2, stronger effect = lower value 0.904 | locus YPR141C, strain kar3, stronger effect = lower value 0.901 | locus YPR163C, strain tif3, stronger effect = lower value 0.908 | locus YPR167C, strain met16, stronger effect = lower value 0.891 | strain wtn01, stronger effect = lower value 0.892
0.787 (active) and 0.917 (inactive): locus YJL095W, strain BCK1, stronger effect = lower value
inactive: locus YAL021C, strain ccr4, stronger effect = lower value 0.924 | locus YAL026C, strain drs2, stronger effect = lower value 0.946 | locus YBL061C, strain skt5, stronger effect = lower value 0.94 | locus YBR021W, strain FUR4, stronger effect = lower value 1.01 | locus YBR023C, strain chs3, stronger effect = lower value 0.922 | locus YBR171W, strain sec66, stronger effect = lower value 0.904 | locus YBR229C, strain ROT2, stronger effect = lower value 0.941 | locus YBR279W, strain paf1, stronger effect = lower value 0.947 | locus YCL016C, strain dcc1, stronger effect = lower value 0.921 | locus YCL029C, strain bik1, stronger effect = lower value 0.92 | locus YCL069W, strain vba3, stronger effect = lower value 0.939 | locus YCR088W, strain abp1, stronger effect = lower value 0.934 | locus YDL005C, strain med2, stronger effect = lower value 0.921 | locus YDL035C, strain GPR1, stronger effect = lower value 0.973 | locus YDL040C, strain nat1, stronger effect = lower value 0.94 | locus YDL074C, strain BRE1, stronger effect = lower value 0.923 | locus YDL101C, strain DUN1, stronger effect = lower value 0.917 | locus YDR069C, strain doa4, stronger effect = lower value 0.916 | locus YDR137W, strain rgp1, stronger effect = lower value 0.905 | locus YDR159W, strain sac3, stronger effect = lower value 0.887 | locus YDR162C, strain NBP2, stronger effect = lower value 0.87 | locus YDR195W, strain ref2 0.981 | locus YDR297W, strain sur2, stronger effect = lower value 0.93 | locus YDR334W, strain swr1, stronger effect = lower value 0.922 | locus YDR335W, strain msn5, stronger effect = lower value 0.935 | locus YDR392W, strain spt3, stronger effect = lower value 0.831 | locus YEL003W, strain gim4, stronger effect = lower value 0.947 | locus YEL037C, strain rad23, stronger effect = lower value 0.937 | locus YEL061C, strain CIN8 (second series), stronger effect = lower value 0.937 | locus YER016W, strain bim1, stronger effect = lower value 0.946 | locus YER111C, strain swi4, stronger effect = lower value 0.937 | locus YER155C, strain BEM2, stronger effect = lower value 0.927 | locus YER167W, strain BCK2, stronger effect = lower value 0.941 | locus YFR010W, strain ubp6, stronger effect = lower value 0.92 | locus YGL167C, strain pmr1, stronger effect = lower value 0.922 | locus YGL173C, strain kem1, stronger effect = lower value 0.928 | locus YGL227W, strain vid30, stronger effect = lower value 0.937 | locus YGL253W, strain hxk2, stronger effect = lower value 0.918 | locus YGR252W, strain gcn5, stronger effect = lower value 0.937 | locus YHR013C, strain ard1, stronger effect = lower value 0.941 | locus YHR030C, strain SLT2, stronger effect = lower value 0.93 | locus YHR079C, strain IRE1, stronger effect = lower value 0.918 | locus YHR129C, strain ARP1, stronger effect = lower value 0.924 | locus YIL066C, strain RNR3, stronger effect = lower value 0.951 | locus YIL073C, strain SPO22, stronger effect = lower value 0.888 | locus YIL125W, strain kgd1, stronger effect = lower value 0.945 | locus YJL092W, strain hpr5, stronger effect = lower value 0.923 | locus YJL115W, strain asf1, stronger effect = lower value 0.939 | locus YJL129C, strain trk1, stronger effect = lower value 0.929 | locus YJL134W, strain LCB3, stronger effect = lower value 0.931 | locus YJL154C, strain vps35, stronger effect = lower value 0.922 | locus YJL166W, strain qcr8, stronger effect = lower value 0.908 | locus YJL187C, strain SWE1 (second series), stronger effect = lower value 0.878 | locus YJL187C, strain SWE1, stronger effect = lower value 0.931 | locus YJR043C, strain POL32, stronger effect = lower value 0.965 | locus YJR066W, strain TOR1, stronger effect = lower value 0.853 | locus YKL009W, strain mrt4, stronger effect = lower value 0.924 | locus YKL160W, strain elf1, stronger effect = lower value 0.911 | locus YKR026C, strain gcn3, stronger effect = lower value 0.929 | locus YKR091W, strain srl3, stronger effect = lower value 0.942 | locus YLL001W, strain dnm1, stronger effect = lower value 0.919 | locus YLL026W, stronger effect = lower value 0.935 | locus YLR027C, strain aat2, stronger effect = lower value 0.93 | locus YLR058C, strain SHM2, stronger effect = lower value 0.906 | locus YLR102C, strain apc9, stronger effect = lower value 0.941 | locus YLR113W, strain HOG1, stronger effect = lower value 0.925 | locus YLR221C, strain rsa3, stronger effect = lower value 0.931 | locus YLR262C, strain YPT6 (second series), stronger effect = lower value 0.857 | locus YLR268W, strain sec22, stronger effect = lower value 0.964 | locus YLR320W, strain mms22, stronger effect = lower value 0.916 | locus YLR342W, strain FKS1, stronger effect = lower value 0.941 | locus YLR357W, strain rsc2, stronger effect = lower value 0.909 | locus YLR384C, strain iki3, stronger effect = lower value 0.937 | locus YML120C, strain ndi1, stronger effect = lower value 0.926 | locus YMR058W, strain fet3, stronger effect = lower value 0.914 | locus YMR125W, strain sto1, stronger effect = lower value 0.907 | locus YMR129W, stronger effect = lower value 0.949 | locus YMR205C, strain PFK2, stronger effect = lower value 0.91 | locus YMR231W, strain pep5, stronger effect = lower value 0.984 | locus YMR307W, strain GAS1, stronger effect = lower value 1.06 | locus YNL067W, strain RPL9B, stronger effect = lower value 0.899 | locus YNL071W, strain lat1, stronger effect = lower value 0.926 | locus YNL128W, strain TEP1, stronger effect = lower value 0.933 | locus YNL153C, strain GIM3, stronger effect = lower value 0.9 | locus YNL183C, strain NPR1, stronger effect = lower value 0.869 | locus YNL209W, strain ssb2, stronger effect = lower value 0.97 | locus YNL298W, strain CLA4, stronger effect = lower value 0.953 | locus YNL322C, strain KRE1 (second series), stronger effect = lower value 0.935 | locus YNR049C, strain mso1, stronger effect = lower value 0.92 | locus YNR052C, strain pop2, stronger effect = lower value 0.949 | locus YOL006C, strain TOP1, stronger effect = lower value 0.578 | locus YOL012C, strain htz1 1.06 | locus YOR061W, strain CKA2, stronger effect = lower value 0.957 | locus YOR070C, strain gyp1, stronger effect = lower value 0.951 | locus YOR080W, strain dia2, stronger effect = lower value 0.942 | locus YOR083W, strain WHI5, stronger effect = lower value 0.89 | locus YOR136W, strain idh2, stronger effect = lower value 0.928 | locus YOR184W, strain ser1, stronger effect = lower value 0.915 | locus YOR231W, strain MKK1, stronger effect = lower value 0.905 | locus YOR290C, strain snf2, stronger effect = lower value 0.88 | locus YPL051W, strain arl3, stronger effect = lower value 0.956 | locus YPL055C, strain LGE1, stronger effect = lower value 0.922 | locus YPL106C, strain sse1, stronger effect = lower value 0.88 | locus YPL240C, strain hsp82, stronger effect = lower value 0.952 | locus YPL256C, strain CLN2, stronger effect = lower value 0.839
